Substitutions are numbered along the chain they refer to; changes in the protein carry UniProt numbers. In all, about 16,000 sequences were measured (“ka relative to ugcaugu”: median about 0.096, highest 2% from about 0.35 on). Many of the other results were omitted from the sample, so the highest values are more common in it than they were.

The labels stand for the following.
B1: CGGGAUC (DNA:RNA)
RNA: GGGAGACCGGAAUUCAGAUUGUCCCGGGAUCUUAAAUCCCGUCGUAGCCACCA
DNA 1: CAATCTGAATTCCGGTCTCCC
DNA 2: TGGTGGCTACGACGGGATT
B2: CACCGGA (DNA:RNA)
RNA: B1 RNA with G26A, G27C, G28C, A29G, U30G, C31A
DNA 1: CAATCTGAATTCCGGTCTCCC
DNA 2: TGGTGGCTACGACGGGATT
B3: CGUCCGU (DNA:RNA)
RNA: B1 RNA with G27U, G28C, A29C, U30G, C31U
DNA 1: CAATCTGAATTCCGGTCTCCC
DNA 2: TGGTGGCTACGACGGGATT
B4: GUCCGGA (DNA:RNA)
RNA: GGGAGACCGGAAUUCAGAUUGUCCGUCCGGAUUAAAUCCCGUCGUAGCCACCA
DNA 1: CAATCTGAATTCCGGTCTCCC
DNA 2: TGGTGGCTACGACGGGATT
B5: UGAUAUG (DNA:RNA)
RNA: B1 RNA with C25U, G27A, G28U, C31G
DNA 1: CAATCTGAATTCCGGTCTCCC
DNA 2: TGGTGGCTACGACGGGATT
B6: CGUAUCG (DNA:RNA)
RNA: B1 RNA with G27U, G28A, A29U, U30C, C31G
DNA 1: CAATCTGAATTCCGGTCTCCC
DNA 2: TGGTGGCTACGACGGGATT
B7: GUAUUGU (DNA:RNA)
RNA: B4 RNA with C27A, C28U, G29U, A31U
DNA 1: CAATCTGAATTCCGGTCTCCC
DNA 2: TGGTGGCTACGACGGGATT
B8: GUCCCGU (DNA:RNA)
RNA: B4 RNA with G29C, A31U
DNA 1: CAATCTGAATTCCGGTCTCCC
DNA 2: TGGTGGCTACGACGGGATT
B9: CGGAUUG (DNA:RNA)
RNA: B1 RNA with G28A, A29U, C31G
DNA 1: CAATCTGAATTCCGGTCTCCC
DNA 2: TGGTGGCTACGACGGGATT
B10: UGAUAUA (DNA:RNA)
RNA: B1 RNA with C25U, G27A, G28U, C31A
DNA 1: CAATCTGAATTCCGGTCTCCC
DNA 2: TGGTGGCTACGACGGGATT
B11: UGAUAUC (DNA:RNA)
RNA: B1 RNA with C25U, G27A, G28U
DNA 1: CAATCTGAATTCCGGTCTCCC
DNA 2: TGGTGGCTACGACGGGATT
B12: GGAUUGU (DNA:RNA)
RNA: B4 RNA with U26G, C27A, C28U, G29U, A31U
DNA 1: CAATCTGAATTCCGGTCTCCC
DNA 2: TGGTGGCTACGACGGGATT
B13: GUAUCGU (DNA:RNA)
RNA: B4 RNA with C27A, C28U, G29C, A31U
DNA 1: CAATCTGAATTCCGGTCTCCC
DNA 2: TGGTGGCTACGACGGGATT
B14: AUUCGUU (DNA:RNA)
RNA: B4 RNA with G25A, C27U, G30U, A31U
DNA 1: CAATCTGAATTCCGGTCTCCC
DNA 2: TGGTGGCTACGACGGGATT
B15: UUAGGAG (DNA:RNA)
RNA: B4 RNA with G25U, C27A, C28G, G30A, A31G
DNA 1: CAATCTGAATTCCGGTCTCCC
DNA 2: TGGTGGCTACGACGGGATT
B16: AGGCUCU (DNA:RNA)
RNA: B1 RNA with C25A, G28C, A29U, U30C, C31U
DNA 1: CAATCTGAATTCCGGTCTCCC
DNA 2: TGGTGGCTACGACGGGATT
B17: CGCGGGG (DNA:RNA)
RNA: B1 RNA with G27C, A29G, U30G, C31G
DNA 1: CAATCTGAATTCCGGTCTCCC
DNA 2: TGGTGGCTACGACGGGATT
B18: UCCAGCA (DNA:RNA)
RNA: B4 RNA with G25U, U26C, C28A, G30C
DNA 1: CAATCTGAATTCCGGTCTCCC
DNA 2: TGGTGGCTACGACGGGATT
B19: GGAUCGG (DNA:RNA)
RNA: B4 RNA with U26G, C27A, C28U, G29C, A31G
DNA 1: CAATCTGAATTCCGGTCTCCC
DNA 2: TGGTGGCTACGACGGGATT
B20: CACCACG (DNA:RNA)
RNA: B1 RNA with G26A, G27C, G28C, U30C, C31G
DNA 1: CAATCTGAATTCCGGTCTCCC
DNA 2: TGGTGGCTACGACGGGATT
B21: AGAUCGU (DNA:RNA)
RNA: B1 RNA with C25A, G27A, G28U, A29C, U30G, C31U
DNA 1: CAATCTGAATTCCGGTCTCCC
DNA 2: TGGTGGCTACGACGGGATT
B22: GGGAUCG (DNA:RNA)
RNA: B1 RNA with C25G, G28A, A29U, U30C, C31G
DNA 1: CAATCTGAATTCCGGTCTCCC
DNA 2: TGGTGGCTACGACGGGATT
B23: GGAUAUG (DNA:RNA)
RNA: B1 RNA with C25G, G27A, G28U, C31G
DNA 1: CAATCTGAATTCCGGTCTCCC
DNA 2: TGGTGGCTACGACGGGATT
B24: CGAUCGU (DNA:RNA)
RNA: B1 RNA with G27A, G28U, A29C, U30G, C31U
DNA 1: CAATCTGAATTCCGGTCTCCC
DNA 2: TGGTGGCTACGACGGGATT
B25: GGAUCGU (DNA:RNA)
RNA: B4 RNA with U26G, C27A, C28U, G29C, A31U
DNA 1: CAATCTGAATTCCGGTCTCCC
DNA 2: TGGTGGCTACGACGGGATT
B26: GGGAUUG (DNA:RNA)
RNA: B1 RNA with C25G, G28A, A29U, C31G
DNA 1: CAATCTGAATTCCGGTCTCCC
DNA 2: TGGTGGCTACGACGGGATT
B27: CGGAUCG (DNA:RNA)
RNA: B1 RNA with G28A, A29U, U30C, C31G
DNA 1: CAATCTGAATTCCGGTCTCCC
DNA 2: TGGTGGCTACGACGGGATT
B28: CGAUAUG (DNA:RNA)
RNA: B1 RNA with G27A, G28U, C31G
DNA 1: CAATCTGAATTCCGGTCTCCC
DNA 2: TGGTGGCTACGACGGGATT
B29: GUAUAUG (DNA:RNA)
RNA: B1 RNA with C25G, G26U, G27A, G28U, C31G
DNA 1: CAATCTGAATTCCGGTCTCCC
DNA 2: TGGTGGCTACGACGGGATT
B30: GUGAGUC (DNA:RNA)
RNA: B1 RNA with C25G, G26U, G28A, A29G
DNA 1: CAATCTGAATTCCGGTCTCCC
DNA 2: TGGTGGCTACGACGGGATT
B31: UUCUCUG (DNA:RNA)
RNA: B4 RNA with G25U, C28U, G29C, G30U, A31G
DNA 1: CAATCTGAATTCCGGTCTCCC
DNA 2: TGGTGGCTACGACGGGATT

The target in this assay is T1, RBFOX1 RRM RbFoxmut (Fox-RRM*) (Homo sapiens, UniProt Q9NWB1 109-208, R118D;E147R;N151S;E152T).
T1 sequence: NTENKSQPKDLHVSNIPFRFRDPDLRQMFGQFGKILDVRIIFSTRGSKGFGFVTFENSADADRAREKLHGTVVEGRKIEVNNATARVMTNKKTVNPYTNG
Description: EMSA; HiTS-Eq, 1 nM pool, 10 min; buffer printed only for the single-RNA assays: 10 mM Tris pH 7.5, 150 mM NaCl, 3.4 mM EDTA, 0.001% NP-40, 30 C. As to conditions: tags: His6 N-terminal (pET28a); label: 5' 32P. The procedure, abridged: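 Purified RbFox RRM (wild type or mutant) was equilibrated for 10 min in 50 µL with 1 nM of a 5′-radiolabelled pool of RNA with 7 randomized nucleotides, its flanks annealed to DNA oligonucleotides, across increasing protein concentrations. Free RNA was separated by 8% native PAGE, excised, reverse-transcribed, PCR-barcoded and sequenced on an Illumina HiSeq 2500. Relative association constants came from read-count changes of each variant against the control reaction, normalised to the cognate motif.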
Background: In EMSA bound probe runs differently from free probe, usually more slowly.
B1: the binding signal is 0.141 KA relative to UGCAUGU.

In the case of B2, the binding signal is 0.0666 KA relative to UGCAUGU.

In the case of B3, the binding signal is 0.119 KA relative to UGCAUGU.

As for B4, the binding signal is 0.0725 KA relative to UGCAUGU.

B5: the binding signal was 0.437 KA relative to UGCAUGU.

For B6, the binding signal is 0.263 KA relative to UGCAUGU.

Turning to B7, the binding signal was 0.309 KA relative to UGCAUGU.

Consider B8, for which the binding signal was 0.11 KA relative to UGCAUGU.

As to B9, the binding signal was 0.522 KA relative to UGCAUGU.

For the molecule B10, the binding signal was 0.0947 KA relative to UGCAUGU.

For the molecule B11, the binding signal is 0.145 KA relative to UGCAUGU.

Consider B12, for which the binding signal was 0.39 KA relative to UGCAUGU.

As for B13, the binding signal is 0.461 KA relative to UGCAUGU.

As for B14, the binding signal is 0.134 KA relative to UGCAUGU.

Take B15: the binding signal was 0.129 KA relative to UGCAUGU.

In the case of B16, the binding signal is 0.0577 KA relative to UGCAUGU.

Turning to B17, the binding signal is 0.0735 KA relative to UGCAUGU.

Take B18: the binding signal was 0.123 KA relative to UGCAUGU.

Turning to B19, the binding signal was 0.176 KA relative to UGCAUGU.

Regarding B20, the binding signal was 0.125 KA relative to UGCAUGU.

As for B21, the binding signal was 0.105 KA relative to UGCAUGU.

As to B22, the binding signal is 0.369 KA relative to UGCAUGU.

Take B23: the binding signal is 0.496 KA relative to UGCAUGU.

As for B24, the binding signal is 0.118 KA relative to UGCAUGU.

Consider B25, for which the binding signal is 0.354 KA relative to UGCAUGU.

As for B26, the binding signal was 0.282 KA relative to UGCAUGU.

On to B27, for which the binding signal was 0.331 KA relative to UGCAUGU.

On to B28, for which the binding signal is 0.159 KA relative to UGCAUGU.

Turning to B29, the binding signal is 0.199 KA relative to UGCAUGU.

As to B30, the binding signal is 0.138 KA relative to UGCAUGU.

Take B31: the binding signal is 0.0908 KA relative to UGCAUGU.

The values above are taken from publication PMC9911399, “Two distinct binding modes provide the RNA-binding protein RbFox with extraordinary sequence specificity”.
